# Measured values taken from PubChem BioAssay (EPA / NIEHS).
# Records with an inconclusive call do not appear. Where a structure was tested more than once in an assay, its records may differ in their call. Calls of active or inactive are those of the source. The calls were made as follows, unless noted: active = hit-call score of the fitted dose curve at least 0.9, where 1 is the maximum; inactive = score below 0.9.
# Read-out: Intercellular Adhesion Molecule 1 (ICAM1), ICAM1 (gene 3383)
# Assay: BSK_3C_ICAM1: BioMAP Diversity Plus: 3C Assay for Intercellular Adhesion Molecule 1 (ICAM1) Biomarker Activity (AID 2283003)
# Conditions: primary human endothelial cells (HUVEC); actives raise or lower the signal
# Outline: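 Chemicals are dosed onto primary human umbilical vein endothelium (3C system). After 24 h, ICAM-1 is measured by ELISA, and responses are fitted bidirectionally relative to DMSO.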
SMILES,outcome,AC50
OC(Cc1ccccc1Cl)(Cn1cncn1)C1(Cl)CC1 (configuration not stated),inactive,–
O=S(=O)(C(Cl)(Cl)Cl)C(Cl)(Cl)Cl,–,2.9 µM (active)
Cc1cc(Cl)ccc1OC(C)C(=O)O (configuration not stated),inactive,–
O=C(Cc1ccccc1)OCCc1ccccc1,inactive,–
CCOP(=S)(OCC)OP(=S)(OCC)OCC,–,36.8 µM (active)
O=[N+]([O-])c1ccc(Nc2ccccc2)cc1,inactive,–
C[C@]12CC[C@@H](O)C[C@@H]1CC[C@@H]1[C@@H]2CC[C@]2(C)C(=O)CC[C@@H]12,inactive,–
Oc1cccc(-c2ccccc2)c1,inactive,–
NC(=O)CCl,inactive,–
O=c1oc2ccccc2c(O)c1C(CC(O)c1ccc(-c2ccc(Br)cc2)cc1)c1ccccc1 (configuration not stated),–,27.2 µM (active)
C#CCOC(=O)/C=C(C)/C=C/CC(C)CCCC(C)C (configuration not stated),inactive,–
CCCCCCCCCCCCN(C)C,inactive,–
CCOC(=O)CCN(SN(C)C(=O)Oc1cccc2c1OC(C)(C)C2)C(C)C,inactive,–
Cc1ccccc1OP(=O)(Oc1ccccc1C)Oc1ccccc1C,inactive,–
O=S(=O)(c1ccc(Cl)cc1)c1cc(Cl)c(Cl)cc1Cl,inactive,–
N#CCCC(Br)(C#N)CBr (configuration not stated),–,11 µM (active)
CCOC(=O)CC(=O)CCl,inactive,–
O=C1C=CC(=O)c2ccccc21,–,5.9 µM (active)
CC(C)(COCC1CO1)COCC1CO1 (configuration not stated),inactive,–

SMILES,outcome,AC50
Oc1ccc(Cc2ccc(O)cc2)cc1,inactive,–
CC(C=O)Cc1ccc2c(c1)OCO2 (configuration not stated),inactive,–
Nc1c(Oc2ccccc2)cc(O)c2c1C(=O)c1ccccc1C2=O,inactive,–
CC(C)(C)c1cc([N+](=O)[O-])cc(C(C)(C)C)c1O,inactive,–
Oc1c(Cl)cc(Cl)cc1Cl,inactive,–
[Cl][Sn]([c]1ccccc1)([c]1ccccc1)[c]1ccccc1,–,0.318 µM (active)
CC1(C)[C@H](C(=O)O[C@H](C#N)c2cccc(Oc3ccccc3)c2)[C@@H]1/C=C(\Cl)C(F)(F)F,inactive,–
Cc1ccc(OP(=O)(Oc2ccc(C)cc2C)Oc2ccc(C)cc2C)c(C)c1,inactive,–
O=[N+]([O-])c1cccc2ccccc12,inactive,–
Cc1ccc2nc3sc(=O)sc3nc2c1,–,7.74 µM (active)
c1ccc(-c2cccc(-c3ccccc3)c2)cc1,inactive,–
CCC(C)(C#N)N=NC(C)(C#N)CC (configuration not stated),inactive,–
CCN(CC)C(=O)C(Cl)=C(C)OP(=O)(OC)OC,inactive,–
CCOP(=O)(OCC)OC(=CCl)c1ccc(Cl)cc1Cl,inactive,–
Cc1cccc(OP(=O)(Oc2cccc(C)c2)Oc2cccc(C)c2)c1,inactive,–
OCCCCO,inactive,–
Cc1ccccc1OP(=O)(Oc1ccccc1)Oc1ccccc1,inactive,–
COCC(=O)N(c1c(C)cccc1C)[C@H](C)C(=O)OC,inactive,–
CCCCOC(=O)COC(=O)c1ccccc1C(=O)OCCCC,inactive,–

# Molecular target: human Retinoic Acid Receptor beta (RARb), RARB (gene 5915) (UniProt P10826)
# Sequence (P10826 whole entry, looked up): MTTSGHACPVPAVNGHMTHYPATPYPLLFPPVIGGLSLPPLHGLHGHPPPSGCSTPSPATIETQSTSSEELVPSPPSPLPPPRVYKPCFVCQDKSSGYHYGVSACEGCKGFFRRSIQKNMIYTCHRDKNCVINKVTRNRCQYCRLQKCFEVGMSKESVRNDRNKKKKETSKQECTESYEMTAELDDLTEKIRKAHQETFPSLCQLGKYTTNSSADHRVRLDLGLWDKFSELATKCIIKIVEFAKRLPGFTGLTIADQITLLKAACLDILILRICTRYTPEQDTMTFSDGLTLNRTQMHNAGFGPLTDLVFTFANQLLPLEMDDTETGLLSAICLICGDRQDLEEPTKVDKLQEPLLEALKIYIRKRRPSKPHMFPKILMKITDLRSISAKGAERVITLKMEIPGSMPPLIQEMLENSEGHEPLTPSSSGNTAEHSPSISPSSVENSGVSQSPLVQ
# Assay: ATG_RARb_TRANS: Attagene TRANS-FACTORIAL HepG2 Assay for human Retinoic Acid Receptor beta (AID 2283004; active = hit-call score of the fitted dose curve at least 0.9, where 1 is the maximum)
# Conditions: not given
# Outline: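 Readout is reporter mRNA induction: RNA reverse-transcribed, PCR-amplified, FAM-labelled, HpaI-cut and resolved by capillary electrophoresis. Transiently transfected HepG2 cells carrying exogenous NR–Gal4 chimeras were dosed for 24 h; activity fitted upward relative to DMSO.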
row,SMILES,outcome
1,OC(Cc1ccccc1Cl)(Cn1cncn1)C1(Cl)CC1 (configuration not stated),inactive
2,C[C@]12CC[C@@H](O)C[C@@H]1CC[C@@H]1[C@@H]2CC[C@]2(C)C(=O)CC[C@@H]12,inactive
3,Oc1cccc(-c2ccccc2)c1,inactive
4,NC(=O)CCl,inactive
5,C#CCOC(=O)/C=C(C)/C=C/CC(C)CCCC(C)C (configuration not stated),inactive
6,CC(C)(COCC1CO1)COCC1CO1 (configuration not stated),inactive
7,Nc1c(Oc2ccccc2)cc(O)c2c1C(=O)c1ccccc1C2=O,inactive
8,CC(C)(C)c1cc([N+](=O)[O-])cc(C(C)(C)C)c1O,inactive
9,Cc1ccc2nc3sc(=O)sc3nc2c1,inactive
10,CCOP(=O)(OCC)OC(=CCl)c1ccc(Cl)cc1Cl,inactive
11,COCC(=O)N(c1c(C)cccc1C)[C@H](C)C(=O)OC,inactive

# Molecular target: Retinoic acid receptor alpha (Homo sapiens) (UniProt P10276)
# Sequence (P10276 whole entry, looked up): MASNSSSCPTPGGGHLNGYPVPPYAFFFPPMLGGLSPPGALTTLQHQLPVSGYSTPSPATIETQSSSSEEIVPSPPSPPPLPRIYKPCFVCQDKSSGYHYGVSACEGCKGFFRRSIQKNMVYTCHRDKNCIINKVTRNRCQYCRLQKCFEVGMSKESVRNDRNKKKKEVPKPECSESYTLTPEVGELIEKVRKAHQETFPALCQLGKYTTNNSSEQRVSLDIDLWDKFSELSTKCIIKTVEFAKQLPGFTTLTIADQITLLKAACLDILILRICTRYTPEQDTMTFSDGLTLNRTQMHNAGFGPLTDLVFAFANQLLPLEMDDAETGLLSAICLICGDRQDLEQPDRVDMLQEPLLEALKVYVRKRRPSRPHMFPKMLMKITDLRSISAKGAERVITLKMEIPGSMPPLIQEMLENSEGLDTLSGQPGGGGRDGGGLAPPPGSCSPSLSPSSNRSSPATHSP
# Assay: ATG_RARa_TRANS: Attagene TRANS-FACTORIAL HepG2 Assay for human Retinoic Acid Receptor alpha (RARa) (AID 2283005; active = hit-call score of the fitted dose curve at least 0.9, where 1 is the maximum;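 as to AC50: potency for increased reporter signal meaning RARa activation over DMSO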)
# Conditions: not given
# Outline: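 Reporter transcripts, measured by RT-PCR with fluorescent labeling and capillary electrophoresis after 24 h dosing, reflect activity of an exogenous human RARa–GAL4 fusion in transiently transfected HepG2. Fitted for increase relative to DMSO.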
SMILES,outcome,AC50
OC(Cc1ccccc1Cl)(Cn1cncn1)C1(Cl)CC1 (configuration not stated),inactive,–
C[C@]12CC[C@@H](O)C[C@@H]1CC[C@@H]1[C@@H]2CC[C@]2(C)C(=O)CC[C@@H]12,inactive,–
NC(=O)CCl,inactive,–
C#CCOC(=O)/C=C(C)/C=C/CC(C)CCCC(C)C (configuration not stated),inactive,–
CC(C=O)Cc1ccc2c(c1)OCO2 (configuration not stated),inactive,–
Nc1c(Oc2ccccc2)cc(O)c2c1C(=O)c1ccccc1C2=O,inactive,–
CC(C)(C)c1cc([N+](=O)[O-])cc(C(C)(C)C)c1O,–,2.37 µM (active)
Cc1ccc2nc3sc(=O)sc3nc2c1,inactive,–
COCC(=O)N(c1c(C)cccc1C)[C@H](C)C(=O)OC,inactive,–

# Read-out: not listed separately
# Assay: BSK_3C_Proliferation: Cell Proliferation Assessment in the BioMAP Diversity Plus: 3C Assay (AID 2283006);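 as to AC50: potency may reflect either rise or fall in cell number versus DMSO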
# Conditions: primary human endothelial cells (HUVEC)
# Outline: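 Cells (human umbilical vein endothelial, sub-confluent) receive test chemical; after 48 h they are fixed in 10% trichloroacetic acid, stained with 0.1% SRB and read at 560 nm. Activity is referenced to DMSO, fitting increases and decreases.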
SMILES,outcome,AC50
OC(Cc1ccccc1Cl)(Cn1cncn1)C1(Cl)CC1 (configuration not stated),inactive,–
O=S(=O)(C(Cl)(Cl)Cl)C(Cl)(Cl)Cl,–,0.2 µM (active)
Cc1cc(Cl)ccc1OC(C)C(=O)O (configuration not stated),inactive,–
O=C(Cc1ccccc1)OCCc1ccccc1,inactive,–
CCOP(=S)(OCC)OP(=S)(OCC)OCC,–,31.6 µM (active)
O=[N+]([O-])c1ccc(Nc2ccccc2)cc1,inactive,–
C[C@]12CC[C@@H](O)C[C@@H]1CC[C@@H]1[C@@H]2CC[C@]2(C)C(=O)CC[C@@H]12,inactive,–
Oc1cccc(-c2ccccc2)c1,–,27.2 µM (active)
NC(=O)CCl,inactive,–
O=c1oc2ccccc2c(O)c1C(CC(O)c1ccc(-c2ccc(Br)cc2)cc1)c1ccccc1 (configuration not stated),–,6.58 µM (active)
C#CCOC(=O)/C=C(C)/C=C/CC(C)CCCC(C)C (configuration not stated),–,23.6 µM (active)
CCCCCCCCCCCCN(C)C,inactive,–
CCOC(=O)CCN(SN(C)C(=O)Oc1cccc2c1OC(C)(C)C2)C(C)C,–,23.3 µM (active)
Cc1ccccc1OP(=O)(Oc1ccccc1C)Oc1ccccc1C,–,8.31 µM (active)
O=S(=O)(c1ccc(Cl)cc1)c1cc(Cl)c(Cl)cc1Cl,–,5.2 µM (active)
N#CCCC(Br)(C#N)CBr (configuration not stated),–,1.28 µM (active)
CCOC(=O)CC(=O)CCl,–,20 µM (active)
O=C1C=CC(=O)c2ccccc21,–,0.46 µM (active)
CC(C)(COCC1CO1)COCC1CO1 (configuration not stated),–,20 µM (active)

SMILES,outcome,AC50
Oc1ccc(Cc2ccc(O)cc2)cc1,inactive,–
CC(C=O)Cc1ccc2c(c1)OCO2 (configuration not stated),inactive,–
Nc1c(Oc2ccccc2)cc(O)c2c1C(=O)c1ccccc1C2=O,inactive,–
CC(C)(C)c1cc([N+](=O)[O-])cc(C(C)(C)C)c1O,–,0.704 µM (active)
Oc1c(Cl)cc(Cl)cc1Cl,inactive,–
[Cl][Sn]([c]1ccccc1)([c]1ccccc1)[c]1ccccc1,–,0.0518 µM (active)
CC1(C)[C@H](C(=O)O[C@H](C#N)c2cccc(Oc3ccccc3)c2)[C@@H]1/C=C(\Cl)C(F)(F)F,inactive,–
Cc1ccc(OP(=O)(Oc2ccc(C)cc2C)Oc2ccc(C)cc2C)c(C)c1,–,6.87 µM (active)
O=[N+]([O-])c1cccc2ccccc12,inactive,–
Cc1ccc2nc3sc(=O)sc3nc2c1,–,7.3 µM (active)
c1ccc(-c2cccc(-c3ccccc3)c2)cc1,–,13.2 µM (active)
CCC(C)(C#N)N=NC(C)(C#N)CC (configuration not stated),inactive,–
CCN(CC)C(=O)C(Cl)=C(C)OP(=O)(OC)OC,inactive,–
CCOP(=O)(OCC)OC(=CCl)c1ccc(Cl)cc1Cl,–,28.9 µM (active)
Cc1cccc(OP(=O)(Oc2cccc(C)c2)Oc2cccc(C)c2)c1,–,8.53 µM (active)
OCCCCO,inactive,–
Cc1ccccc1OP(=O)(Oc1ccccc1)Oc1ccccc1,–,20 µM (active)
COCC(=O)N(c1c(C)cccc1C)[C@H](C)C(=O)OC,inactive,–
CCCCOC(=O)COC(=O)c1ccccc1C(=O)OCCCC,inactive,26.1 µM (active)
